Test results published in PubChem BioAssay.

Test: E. coli acrAB mutant growth effects, primary screen, E. coli filamentation inducers, strain DRC39, OD650, 24 h (AID 1178);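 also: growth measured as culture turbidity by optical density at 650 nm; test concentration not given here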
Settings: higher = more signal, called active from +8 up or from −8 down

z-score, inactive:
CN(C)CCCNC(=O)[C@@H]1c2ccccc2C(=O)N(Cc2ccccc2)[C@H]1c1ccc(CO)cc1 -0.0194
COc1ccc([Si](C)(C)[C@H]2[C@H](CC(=O)N3CCC[C@H]3CO)O[C@@]3(C(=O)N(Cc4cccc(N5C(=O)COc6ccccc65)c4)c4ccccc43)[C@@H]2C)cc1 1.21
C=CC[C@]1(C(=O)NCc2ccccc2)N=C(c2ccc(OCCCO)cc2)O[C@H]1c1ccccc1 0.0557
COC(=O)[C@@]1(Cc2ccc(F)cc2)[C@H]2c3cc(C(=O)N(C)C)n(Cc4ccc(OC)c(OC)c4)c3C[C@H]2CN1C(=O)c1ccccc1 -0.252
O=C(CS)NCCCCCNC(=O)[C@H]1C[C@H]2C(=O)N3CCC[C@H]3C(=O)N2[C@H]1c1cccc(OCCO)c1 -0.201
Cn1cccc1C(O)C1C=CC2C(=O)NC(=O)C2N1Nc1ccccn1 (stereo unspecified) -0.512
O=C1O[C@@H](c2ccccc2)[C@@H](c2ccccc2)N2[C@@H](c3ccc(OCCO)cc3)[C@]3(C(=O)Nc4ccccc43)[C@@H](C(=O)N3CCN(c4ncccn4)CC3)[C@H]12 0.142
COC(=O)c1c(CC[C@@H](CO)NC(=O)N[C@H](Cc2ccccc2)Cn2cc(-c3ccccc3N)nn2)oc(C(C)=O)c1C(=O)OC 1.18
COC(=O)[C@@H]1N=C(c2ccc(OCCCO)cc2)O[C@@H]1c1ccccc1N=[N+]=[N-] 2.09
CCOC(=O)C1=CC[C@H]2C(=O)N(CC)C(=O)[C@@H]12 -0.0583
C=C(/C(=C/C[C@H](OC(C)=O)c1ccc(OCCO)cc1)c1cnc2ccccc2c1)C(C)C 0.263
N#Cc1ccc(NN2C(C(O)c3cc(C(F)(F)F)cc(C(F)(F)F)c3)C=CC3C(=O)N(c4ccccc4)C(=O)C32)cc1 (stereo unspecified) -1.55
COCCOC(=O)N1C(=O)[C@@]2(c3cc(C#CCNC(N)=O)ccc31)[C@H](c1ccccc1OCCO)N1[C@H](c3ccccc3)[C@H](c3ccccc3)OC(=O)[C@H]1[C@@H]2C(=O)N1CCN(c2ncccn2)CC1 0.924
CC(C)[Si]1(C(C)C)O[C@@H](c2ccccc2)c2cc(C3CC3)nc(-c3ccccc3)c21 -0.281
COc1ccc([Si](C)(C)[C@@H]2[C@@H](CC(=O)N3CCC[C@H]3CO)O[C@]3(C(=O)N(Cc4cccc(N5CCC5=O)c4)c4ccccc43)[C@H]2C)cc1 0.52
CN(C)c1ccc(C(O)C2C=CC3C(=O)N(c4ccccc4)C(=O)C3N2Nc2ccccc2F)cc1 (stereo unspecified) -0.853
CCCCCN1CC=CC23O[C@@H]4C=CCOC(=O)[C@@H]4[C@H]2C(=O)N(CCCCCCO)[C@@H]3C1=O (stereo partly specified) 0.282
CC(C)(C)OC(=O)CC[C@]1(C(N)=O)COC(c2ccc(OCCCO)cc2)=N1 -0.34
CC(C)(C)OC(=O)CC[C@]1(C(=O)NCc2ccccc2)N=C(c2ccc(OCCCO)cc2)O[C@H]1c1ccccc1 0.732
COc1ccc(CCNC(=O)[C@@H]2c3ccccc3C(=O)N(c3ccc(C)cn3)[C@H]2c2ccc(CO)cc2)cc1 0.0636
CC1CC/C=C\[C@H]2OC34C=CCN(Cn5nnc6ccccc65)C(=O)[C@H]3N(CCO)C(=O)[C@@H]4C2C(=O)O1 (stereo partly specified) 0.673
C[N+](C)(C)CCCCCCNC(=O)[C@@H]1C[C@@H]2C(=O)N3CCC[C@H]3C(=O)N2[C@@H]1c1cccc(OCCO)c1 0.0995
CN1C(=O)[C@@]2(CCC(=O)OC(C)(C)C)N=C(c3ccc(OCCCO)cc3)O[C@H]2c2ccccc21 1.2
COCC1=C2[C@@H](CCc3ccccc3)OB(O)C[C@@H]2n2c(=O)n(-c3ccccc3)c(=O)n2C1 0.969
CCCCC(=C=CC[C@H](O)c1ccccc1OCCO)C[C@H](O)COCc1ccccc1 0.156
COCCOC(=O)N1C(=O)[C@@]2(c3cc(C#CCNC(N)=O)ccc31)[C@H](c1ccc(O)cc1)N1[C@H](c3ccccc3)[C@H](c3ccccc3)OC(=O)[C@H]1[C@@H]2C(=O)N1CCCCCCC1 0.474
CC(C)NC(=O)[C@@H]1c2ccccc2C(=O)N(CC23CC4CC(CC(C4)C2)C3)[C@H]1c1ccc(CO)cc1 0.765
CCCC[C@@H]1C[C@H]1[C@@H](NS(=O)(=O)c1cccc2cccnc12)c1ccc(-c2ccccc2)cc1 -0.366
CC(C)N1CC=CC23O[C@@H]4C=CCCOC(=O)C4[C@H]2C(=O)N(CCCCCCO)[C@@H]3C1=O (stereo partly specified) 0.66
CC(C)=C1C(=O)C(c2ccccc2)=C2CN3C(=O)N(CCc4ccccc4)C(=O)[C@]3(Cc3ccc(F)cc3)[C@H]21 -0.933
CO[C@H]1O[C@H](CO)[C@@H](OC(=O)Nc2ccc(C#N)cc2)[C@H](OC(=O)c2cc3ccccc3[nH]2)[C@H]1OC(=O)c1cc2ccccc2[nH]1 2.96
[N-]=[N+]=NCc1ccccc1[C@@H]1OC(c2ccc(OCCCO)cc2)=N[C@]1(Cc1ccccc1)C(=O)N1CCOCC1 0.559
CC(C)c1ccc(NN2C(C(O)c3ccc4c(c3)OCO4)C=CC3C(=O)N(c4ccccc4)C(=O)C32)cc1 (stereo unspecified) -0.167
COCC(=C=CC[C@@H](O)c1ccccc1OCCO)CCO 1.63
CC(C)OC(=O)C=C1C[C@@H](c2ccc(C#N)cc2)O[C@@H](c2ccc(C#N)cc2)O1 -0.667
CC(C)(C)N1CC=CC23O[C@@H]4C=CCCOC(=O)C4[C@H]2C(=O)N(CCCCCO)[C@@H]3C1=O (stereo partly specified) 0.251
